Reference: PubChem BioAssay (NCI)
This is part of a sample that, as a whole, favours compounds with a hit. Of some 79,000 tested, about 15% had one in any assay. Active and inactive are the calls of the source. Rule as the data show it: active = growth inhibition above about 70%; inactive = the rest.

What was measured:
[1] = NCI Yeast Anticancer Drug Screen. Data for the rad50 strain (AID 155);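 also: 0% = growth of vehicle-only cultures of the same strain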; settings: S. cerevisiae rad50 strain growth inhibition; at 50.0 µM; stronger effect = higher value
Method in brief: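 Growth of the mutant yeast was measured after compound exposure and referenced to vehicle-treated cultures.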

[2] = NCI Yeast Anticancer Drug Screen. Data for the mec2-1 strain (AID 157); settings: S. cerevisiae mec2-1 strain, at 50.0 µM, stronger effect = higher value
Method in brief: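 Readout is yeast growth inhibition, normalised to vehicle-treated controls, in the mec2-1 strain exposed to compound.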

[3] = NCI Yeast Anticancer Drug Screen. Data for the sgs1 mgt1 strain (AID 161);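 also: 0% = growth of cultures given vehicle only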; settings: S. cerevisiae sgs1 mgt1 strain, at 50.0 µM, stronger effect = higher value
Method in brief: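 Percent growth inhibition was derived by comparing compound-exposed mutant yeast with vehicle-exposed cultures. The strain carries alterations in DNA damage repair.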

[4] = NCI Yeast Anticancer Drug Screen. Data for the cln2 rad14 strain (AID 165);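 also: 0% = growth equal to vehicle treated cultures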; settings: S. cerevisiae cln2 rad14 strain, at 50.0 µM, stronger effect = higher value
Method in brief: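 Relative to vehicle controls, growth inhibition of compound-treated cln2 rad14 yeast was recorded.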

[5] = NCI Yeast Anticancer Drug Screen. Data for the bub3 strain (AID 167); settings: S. cerevisiae bub3 mutant strain, at 50.0 µM, stronger effect = higher value
Method in brief: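 Whole-cell yeast assay. The mutant strain was incubated with compounds, and growth inhibition was determined by comparison with vehicle-treated cells.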

[6] = NCI Yeast Anticancer Drug Screen. Data for the mlh1 rad18 strain (AID 175); settings: S. cerevisiae mlh1 rad18 strain growth inhibition; at 50.0 µM; stronger effect = higher value
Method in brief: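 Test agents were incubated with a yeast strain of defined genotype (DNA damage repair defect). Inhibition of growth was derived by comparison with vehicle-exposed cultures.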

Measured: growth inhibition

CN(C)N=Nc1cccc(Cl)c1
inactive: [1] 25.9% | [2] 0.6% | [3] 10.3% | [4] 16.2% | [5] 8.8% | [6] 14.2%

Cc1ccc2c(c1)sc(C)[n+]2CCO
inactive: [1] -19.9% | [2] -19.5% | [3] -38.8% | [4] -5.65% | [5] -9.65% | [6] -18.4%

COc1cccc([N+](=O)[O-])c1
inactive: [1] 18.3% | [2] 32.2% | [3] -14.8% | [4] -5.9% | [5] -0.9% | [6] 5.75%

CCOc1ccc2c(c1)nc1ccccc1[n+]2C
inactive: [1] 21.6% | [2] 15.4% | [3] 22% | [4] 25.5% | [5] 52.4% | [6] 39.9%

C/C(CC(c1ccccc1)c1ccccc1)=N\Nc1ccc([N+](=O)[O-])cc1[N+](=O)[O-]
inactive: [1] 13.4% | [2] 3.95% | [3] 14.4% | [4] 19.2% | [5] 7.4% | [6] 8.55%

CN(C)c1ccc(/C=C(\C#N)c2ccc(F)cc2F)cc1
inactive: [1] 0.4% | [2] -2.75% | [3] -3.4% | [4] -9.05% | [5] -5.25% | [6] -23.9%

O=C(O)/C=C/C=C/c1ccc(Cl)cc1
inactive: [1] 7.25% | [2] 23.4% | [3] 4.3% | [4] -14% | [5] 10.4% | [6] -1.95%

O=C(O)c1ccccc1C(=O)OCC1CCCc2ccccc21 (configuration not stated)
inactive: [1] 11.7% | [2] 45.7% | [3] 41.5% | [4] -100% | [5] 43.5% | [6] 46%

C/C=C(\CC)C(C#N)O[Si](C)(C)C (configuration not stated)
inactive: [1] 13.2% | [2] 4.4% | [3] 1.45% | [4] 6.5% | [5] 10% | [6] -24.6%

COc1ccc(CNc2nc3ccc(C(F)(F)F)cc3nc2-c2ccccc2)cc1OC
inactive: [1] -33.8% | [2] 3.7% | [3] 17.6% | [4] 6.45% | [5] 1.05% | [6] -11.9%

O=CN1CCN(c2ccc3ccc(=O)[nH]c3n2)CC1
inactive: [1] -4.45% | [2] -24.2% | [3] 19.5% | [4] 9% | [5] -5.05% | [6] -14.2%

CCOC(=O)c1ccc(Nc2nc3ccc(C(F)(F)F)cc3nc2C(=O)OCC)cc1
inactive: [1] -24.6% | [2] 3% | [3] -11.9% | [4] -12.9% | [5] -6.2% | [6] -12.2%

c1ccc(-c2ccccc2NC2=NCCO2)cc1
inactive: [1] 6.55% | [2] -2.8% | [3] 2.2% | [4] -25.1% | [5] 11.4% | [6] 5.7%

Cc1ccc(S(=O)(=O)NC(=O)C2S(=O)(=O)OCCOS2(=O)=O)cc1
inactive: [1] -2.75% | [2] 4.15% | [3] -7.1% | [4] -1.85% | [5] -11.3% | [6] -16.4%

O=S(=O)(NC/C=C/c1ccccc1)c1ccccc1
inactive: [1] -6.95% | [2] 16.7% | [3] -0.45% | [4] 26.9% | [5] 4.65% | [6] -39.9%

CN(C)c1ccc(C(=C2C=CC(=[N+](C)C)C=C2)c2c(O)c(S(=O)(=O)[O-])cc3cc(S(=O)(=O)O)ccc23)cc1
inactive: [1] 1.4% | [2] -21.5% | [3] -41.5% | [4] 15.1% | [5] -14.6% | [6] 27.1%

CCOC(=O)c1cc2c(nc1N)C(=O)CCCC2
inactive: [1] -34.5% | [2] -59.1% | [3] -48.3% | [4] -23.9% | [5] -24.6% | [6] -31.6%

CCOC(=O)C(C(=O)OCC)C(NC(=O)Nc1cc(C(F)(F)F)ccc1OC)(C(F)(F)F)C(F)(F)F
inactive: [1] 23.1% | [2] 11.6% | [3] 11.4% | [4] 3.45% | [5] 21.6% | [6] 24.8%

NC(=O)N/N=C(\c1ccccc1)C1CCCCc2ccccc21 (configuration not stated)
inactive: [1] 48.5% | [2] 20.6% | [3] 33.2% | [4] 9.95% | [5] 43% | [6] 48%

O=C(NCCO)Nc1ccc2c(c1)OCCOCCOCCOCCO2
inactive: [1] -0.95% | [2] 4.8% | [3] -2.65% | [4] 14.1% | [5] 1.75% | [6] 5.9%

O=C(c1ccccc1)c1cccnc1
inactive: [1] -10.6% | [2] -18.3% | [3] -17.4% | [4] -25.1% | [5] -45.2% | [6] -35.4%

O=S(=O)(Nc1ccnn1-c1ccccc1)c1ccc(NC(=S)Nc2ccccc2)cc1
inactive: [1] 34.1% | [2] 38.5% | [3] 46% | [4] 27.7% | [5] 56.4% | [6] 65.5%

COc1ccccc1/C=C/C(=O)c1ccccc(=O)c1O
inactive: [1] -9% | [2] -5.05% | [3] -4.35% | [4] -23.4% | [5] -1.05% | [6] -11.2%

C#C[C@@H](CCCC)OC(=O)N[C@H](C)c1ccccc1
inactive: [1] 58.9% | [2] 49.6% | [3] 64.5% | [4] -11.6% | [5] 22.5% | [6] 16.1%

CCOc1ccc(N)c([N+](=O)[O-])c1
inactive: [1] 4.65% | [2] 21.9% | [3] 22.9% | [4] -34.4% | [5] -7.75% | [6] 3.1%

CC(C)CCC[C@@H](C)[C@H]1CC[C@H]2[C@@H]3C[C@@H](O)[C@@]4(O)C[C@@H](O)CC[C@]4(C)[C@H]3CC[C@]12C
inactive: [1] 27.6% | [2] 8.65% | [3] 14.1% | [4] -12.4% | [5] -7.25% | [6] 19.5%

COc1cc(C(=O)c2cocc2C(=O)c2ccc3c(c2)OCO3)cc(OC)c1OC
inactive: [1] -17.2% | [2] -33.3% | [3] -10.3% | [4] -18.4% | [5] -25.6% | [6] -14.8%

CCC1C(=O)Nc2ccccc21 (configuration not stated)
inactive: [1] 16.4% | [2] 16.9% | [3] 1.3% | [4] 7.85% | [5] 13.8% | [6] 8.5%

CC1CC(c2ccccc2)=Nc2ccccc2S1 (configuration not stated)
inactive: [1] 18.2% | [2] 12.9% | [3] 16.2% | [4] 19.5% | [5] 6.5% | [6] -9.4%

c1ccc(CC2COC(c3cccs3)=N2)cc1 (configuration not stated)
inactive: [1] 26.9% | [2] -13.2% | [3] 21.6% | [4] 18.1% | [5] 31.2% | [6] 9%

N#[N+]c1ccc2c(c1)C(=O)c1ccccc1-2
inactive: [1] 3.2% | [2] 0.05% | [3] -0.6% | [4] -46.2% | [5] 8.6% | [6] -6.65%

ONC1=Nc2cc(Cl)ccc2C(=S)N2CSCC12 (configuration not stated)
inactive: [1] 1.55% | [2] 18.6% | [3] -0.25% | [4] 0.45% | [5] -9.8% | [6] 18.8%

O=[N+]([O-])C(Cl)C(Cl)C(Cl)=C(Cl)Cl (configuration not stated)
inactive: [1] 23.9% | [2] 17.1% | [3] 51% | [4] 35.8% | [5] 60.8% | [6] 52.2%

CC(C)(C)[Si](C)(C)OCCc1ccccc1C1CC2(S(=O)(=O)c3ccccc3)ON1CC2S(=O)(=O)c1ccccc1 (configuration not stated)
inactive: [1] 15.1% | [2] -1.7% | [3] -8.2% | [4] -12.6% | [5] 8.4% | [6] 21.4%

O=c1[nH]c(=O)n(C2CC(O)C(CO)O2)cc1C#Cc1ccc(F)cc1 (configuration not stated)
inactive: [1] -3.45% | [2] 19.2% | [3] -15.2% | [4] -5.6% | [5] 3.85% | [6] -8.95%

Cc1cc(N(CCC#N)S(=O)(=O)c2ccccc2)ccc1C=Nc1ccc(C(=O)O)cc1
inactive: [1] -12.2% | [2] -8.35% | [3] -6.15% | [4] -3.8% | [5] 1.85% | [6] -6.85%

C/C=C/c1nc2c(c(=O)n(C)c(=O)n2C)n1C
inactive: [1] -8.05% | [2] -8.2% | [3] -6% | [4] -28.8% | [5] 0.95% | [6] 7%
